Experimental findings from PubChem BioAssay AID1063 (University of Pittsburgh Molecular Library Screening Center, 2008) are described below.

Out of some 200,000 compounds screened, about 18,000 (9%) were called active. Many of the other results were omitted from the sample, so actives are more common in it than they were. Values without a mark were called inactive. Rule as the data show it: active = inhibition above about 50%; inactive = the rest.

The nature of the assay: Leishmania major promastigote growth inhibition, primary screen (AID 1063).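 Also: promastigotes grown with compound for 44 hours at 28 °C.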 Conditions: Leishmania major promastigotes, resazurin fluorescence viability; at 10 µM; hits give high values. A general note: Alamar Blue is a resazurin reagent that responds to reducing activity.
In the case of `COc1ccc(-c2n[nH]c(C)c2-c2ccc(OC)c(OC)c2)c(O)c1`, the inhibition (in general, the change of the read-out against control, counted positive when it falls) was 4.64%.

Regarding `CC(C)c1nc(-c2ccccn2)no1`, the inhibition was -3.52%.

As for `c1ccc2cc(OCCN3CCCC3)ccc2c1`, the inhibition was 84.2% (active).

As for `Cc1cc(C)cc(C(=O)N(CCc2ccccc2)C2=CC3CCC(C2)N3C)c1` (centres undefined), the inhibition was 3.61%.

For the molecule `COCCCn1c(CCC(=O)O)ccc1-c1ccc(F)cc1`, the inhibition was 2.69%.

For `Cc1ccccc1N1CCN(CCCOc2ccc3c(C)cc(=O)oc3c2)CC1`, the inhibition is 42.5%.

Regarding `C/C(=N\Nc1ncc(Cl)cc1Cl)c1cccs1`, the inhibition is 19%.

As to `CCn1c2ccccc2c2cc(NC(=O)COC(=O)c3ccccc3Br)ccc21`, the inhibition was -2.86%.

For `Cc1ccc(S(=O)(=O)NCCC(c2ccccc2)c2ccccc2)cc1C(=O)O`, the inhibition was -13.6%.

`CCc1nnc(NC(=O)CSc2nc3ccccc3c(=O)n2CCCOC)s1`: the inhibition is 11.7%.

On to `CCCOC1CCCN(Cc2cn(C)nc2-c2ccccc2F)C1` (centres undefined), for which the inhibition was -5.85%.

With `Fc1ccccc1COc1ccccc1CNCc1ccncc1`, the inhibition is 98.5% (active).

In the case of `Cc1ccc(N(C(=O)c2ccc(S(=O)(=O)N(C)C)cc2)C2C=CS(=O)(=O)C2)cc1` (centres undefined), the inhibition was 5.35%.

For the molecule `CC(C)Cn1c(N2CCN(C(=O)/C=C/c3ccccc3)CC2)nc2ccccc21`, the inhibition is 5.8%.

Take `O=C(O)c1ccn(COc2ccc(Br)cc2)n1`: the inhibition is -6.55%.

As for `Cc1[nH]n(-c2ccc([N+](=O)[O-])cc2)c(=O)c1C=NCCN1CCN(C(=O)c2ccccc2F)CC1`, the inhibition was -1.62%.

As for `CCc1nnc(NC(=O)CCC(=O)O)s1`, the inhibition was -2.47%.

Consider `CCN1/C(=C\c2ccc3ccccc3[n+]2CC)Sc2cc(C)ccc21`, for which the inhibition is 101% (active).

`Cc1[nH]c2ccccc2c1/C=C(/C#N)C(=O)NC(C)C`: the inhibition is 16.4%.

Turning to `Cn1c(=O)c2c(nc(NCCc3ccccc3)n2Cc2ccccc2)n(C)c1=O`, the inhibition is 15.1%.

In the case of `O=C(CSc1nc2ccccc2o1)N1c2ccccc2Sc2ccc(Cl)cc21`, the inhibition was 71.7% (active).

As for `O=C(Nc1cccc(Cl)c1N1CCOCC1)c1ccc2c(c1)OCCO2`, the inhibition was 11.1%.

With `COc1ccc(OC)c(-c2csc(NC(=O)C3=NNC(=O)CC3)n2)c1`, the inhibition was -4.28%.

In the case of `Cc1cc(C)n(CCNCc2c(C(=O)N3C[C@@H](C)O[C@@H](C)C3)nc3ccc(Cl)cn23)n1`, the inhibition was -6.81%.

As to `O=C(CSC1=NCCS1)Nc1nc(-c2ccccc2)cs1`, the inhibition was 67.4% (active).

Regarding `COc1ccc(Nc2nc(Cl)nc(NCc3ccco3)n2)cc1`, the inhibition is 0.84%.

Consider `COc1cccc(-n2c(SCC(=O)NC3CCCCC3)nc3n[nH]c(C)c3c2=N)c1`, for which the inhibition is 20.6%.

As to `CCOc1ccc(-n2c(O)c(/C=N/Nc3nc(C)cc(C)n3)c3ccccc3c2=O)cc1`, the inhibition was 14%.

For `O=C(CSCc1ccc(Br)cc1)Nc1ccc(S(=O)(=O)N2CCCCCC2)cc1`, the inhibition is 6.78%.

With `Cc1ccc(C2CC(c3cccc(Br)c3)n3nc(N)nc3N2)cc1` (centres undefined), the inhibition was 89.8% (active).

With `CCOc1ccc(CN(Cc2ccco2)S(=O)(=O)c2ccc(-n3cnnn3)c(OC)c2)cc1`, the inhibition was 95.5% (active).

Turning to `C=CCn1c(SCc2cc(C(=O)OC)c(C)o2)nnc1-c1ccncc1`, the inhibition is -5.9%.

For the molecule `O=C(COC(=O)c1cc(S(=O)(=O)N2CCCCC2)ccc1Cl)NCc1ccco1`, the inhibition is 7.75%.

As for `CCS(=O)(=O)Nc1ccc(C2=NN(C(C)=O)C(c3cccs3)C2)cc1` (centres undefined), the inhibition is 0.67%.
